Screens deposited in PubChem by several laboratories.
E-sel TNF inh: E-selectin induction blockers in HUVEC – imaging, immunofluorescence, high content, primary screen; HUVEC TNFa-induced E-selectin immunofluorescence; AID 1246, 2008; inhibition, % at 2 µM; 0.71% of 120,000 active;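 active means inhibition above the batch mean plus 3 SD, and confirmed as a hit on visual image review, cut at about 43% in these data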;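 further: 0% = TNF-stimulated DMSO wells and 100% = unstimulated control wells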
CYP2C19 inh: blockers of cytochrome P450 2C19 activity – biochemical, luminescence, ADME assay, primary screen; P33261; CYP2C19 Supersomes, luciferin-H EGE luminescence, 30 min; inhibition, % at 5 µM; 21% of 96,000 active;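 active means CYP2C19 inhibition above a set limit at 5 µM in the primary screen, cut at about 50% in these data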;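 further: plate controls were negative control wells for no effect and 2.5 mM tranylcypromine positive control for full effect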
Target sequence (P33261 whole entry, looked up): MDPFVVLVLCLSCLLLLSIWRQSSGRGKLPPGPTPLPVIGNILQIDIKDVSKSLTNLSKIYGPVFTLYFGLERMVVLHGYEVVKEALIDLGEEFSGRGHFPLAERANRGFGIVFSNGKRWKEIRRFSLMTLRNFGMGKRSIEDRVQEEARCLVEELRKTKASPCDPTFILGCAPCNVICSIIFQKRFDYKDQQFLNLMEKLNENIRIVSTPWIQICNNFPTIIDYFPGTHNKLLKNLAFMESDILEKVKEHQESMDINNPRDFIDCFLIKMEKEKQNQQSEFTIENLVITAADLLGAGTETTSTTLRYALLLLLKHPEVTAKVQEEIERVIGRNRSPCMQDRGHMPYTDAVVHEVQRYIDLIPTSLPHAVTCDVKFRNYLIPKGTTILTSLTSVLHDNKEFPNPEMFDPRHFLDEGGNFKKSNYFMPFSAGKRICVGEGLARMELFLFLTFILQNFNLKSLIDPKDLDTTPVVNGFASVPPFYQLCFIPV
CYP2C19 act: human CYP2C19 activators, primary screen, biochemical, luminescence. Cytochrome P450 2C19 (Homo sapiens), P33261. recombinant CYP2C19, luciferin-H EGE luminescence; active compounds read high; 0 = fully inhibited enzyme, 1 = untreated enzyme. activation factor at 5 µM. 96,000 tested, under 10 active. AID 1025, 2008;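 active means activation factor of at least 2 at 5 µM in the primary screen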;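 further: 0 = wells with 2.5 mM tranylcypromine and 1 = vehicle-only wells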
CYP2C9 inhib: blockers of cytochrome P450 2C9 activity – biochemical, luminescence, ADME assay, primary screen; CYP2C9 Supersomes, luciferin-H conversion; P11712; 20% of 96,000 active; inhibition, % at 5 µM;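 active means blocking of liver enzyme CYP2C9 beyond about 50% at 5 µM, limit read from the data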
CYP2C9 activ: human CYP2C9 activators, primary screen, biochemical, luminescence. Cytochrome P450 2C9 (Homo sapiens), P11712. recombinant CYP2C9, luciferin-H conversion; active compounds read high; factor 1 = untreated enzyme, 0 = blocked. activation factor at 5 µM. 1.4% of 96,000 active;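 active means activation factor of 2 or more for CYP2C9 at a 5 µM dose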;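 further: 0 = sulfaphenazole-blocked wells and 1 = vehicle-only wells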
F-actin modifier: modifiers of F-actin cytoskeleton organization, primary screen, imaging, HUVEC, phalloidin staining, high-content imaging | 0.18% of 91,000 active | HUVEC TNFa F-actin phalloidin imaging | inhibition, % at 2 µM;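 active means inhibition above the batch mean plus 3 SD and confirmed as a hit by visual image inspection, cut at about 30% in these data, passing the limit was not always enough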
Numbers without * were called inactive; . = no result given. In the library only some 22% were active in any assay of this set; here they are far more common.

SMILES | E-sel TNF inh | CYP2C19 inh | CYP2C19 act | CYP2C9 inhib | CYP2C9 activ | F-actin modifier
C=C(C)CN1C(=O)C(O)(CC(=O)c2ccc3c(c2)OCCO3)c2ccccc21 (stereo not drawn) | -7 | 82* | 0.2 | 40 | 0.6 | -4
CCCC(=O)Nc1nc2ccc(S(N)(=O)=O)cc2s1 | . | -7 | 1.1 | 10 | 0.9 | 6
COc1ccc(-n2nnnc2SCC(=O)NCc2ccco2)cc1OC | -1 | 19 | 0.8 | -124 | 2.2* | -28
CCCCOc1ccc(S(=O)(=O)n2c(C)nc3ccccc32)cc1 | -12 | 39 | 0.6 | 67* | 0.3 | .
CCSc1nc2ccccc2n1Cc1ccccc1F | 16 | . | . | . | . | 3
Cc1[nH]c2ccccc2c1NC(=O)CN1CCN(Cc2ccc3c(c2)OCO3)CC1 | 5 | 27 | 0.7 | 12 | 0.9 | -20
CCOC(=O)c1ccc(NS(=O)(=O)c2cc(-c3nnnn3CC)ccc2OC)cc1 | 21 | . | . | . | . | -1
Cc1cccc(NS(=O)(=O)c2ccc(C3CCCCC3)cc2)c1 | -12 | 69* | 0.3 | 44 | 0.6 | -13
Cc1ccc(NC(=O)CN(C)S(=O)(=O)c2ccc(Br)s2)cc1F | 5 | . | . | . | . | .
COc1ccccc1NC(=O)Cn1c(=O)sc2ccccc21 | . | 39 | 0.6 | -1 | 1 | 5
COc1cccc2cc(C(=O)C3=C(O)C(=O)N(CCCN(C)C)C3c3ccncc3)oc12 (stereo not drawn) | . | 5 | 1 | 4 | 1 | .
Cc1cc(C(=O)Nc2c(C)n(C)n(-c3ccccc3)c2=O)c(C)o1 | -20 | 4 | 1 | -4 | 1 | 10
CC(=O)Nc1ccc(C(=O)Nc2ccc3c(c2)OCO3)cc1 | -42 | 24 | 0.8 | 18 | 0.8 | 11
Cc1sc(NC(=S)NC(=O)c2ccc(C(C)(C)C)cc2)c(C#N)c1C | -4 | 37 | 0.6 | 28 | 0.7 | -6
Cc1cc(C(=O)CSc2nc3ccccc3c(=O)n2C)c(C)n1Cc1ccc2c(c1)OCO2 | 6 | 76* | 0.2 | 85* | 0.2 | -16
CCc1c(C(=O)Nc2ccc(OC)cc2)[nH]c(C)c1C(C)=O | . | 27 | 0.7 | 14 | 0.9 | 54
Cc1cc(-c2csc(N)n2)c(C)n1CCC(C)C | -54 | 95* | 0 | 81* | 0.2 | -1
O=C(COc1ccc(Br)cc1)NCc1ccccn1 | 8 | 65* | 0.4 | 37 | 0.6 | .
COc1ccccc1-c1ccc(=O)n(CC(=O)Nc2ccc(C(=O)N3CCCC3)cc2)n1 | 4 | 10 | 0.9 | -4 | 1 | -31
Clc1ccccc1OCCCCn1ccnc1 | 2 | 100* | 0 | 96* | 0 | 22
CCOC(=O)c1cc2occc2n1CCCN1C(=O)c2ccccc2C1=O | 13 | 21 | 0.8 | 87* | 0.1 | 3
Cc1cccc2cc(CN(CCc3ccccc3)C(=O)N3CCOCC3)c3nnnn3c12 | 2 | 38 | 0.6 | 46 | 0.5 | 27
CC(C)(C)C1=Nn2c(nnc2-c2ccccn2)SC1 | 27 | 9 | 0.9 | -10 | 1.1 | 2
Cc1ccc(C(C)C)c(OCC(=O)Nn2c(C)nc3ccccc3c2=O)c1 | -10 | 6 | 0.9 | 84* | 0.2 | -17
CCOC(=O)c1cnn(-c2nc3c(C)cccc3s2)c1C(F)(F)F | 5 | 32 | 0.7 | 36 | 0.6 | -19
SMILES | E-sel TNF inh | CYP2C19 inh | CYP2C19 act | CYP2C9 inhib | CYP2C9 activ | F-actin modifier
Cc1ccccc1OC(=O)CCC(=O)OCCCC(F)(F)C(F)(F)F | 21 | 54* | 0.5 | 41 | 0.6 | -17
COc1cccc(/C(O)=C/C(=O)C(=O)Nc2ccc(S(=O)(=O)NC(C)=O)cc2)c1 | -18 | . | . | . | . | .
CC1CCCC(NC(=O)c2ccc3c(=O)n(CC4CCCO4)c(=O)[nH]c3c2)C1C (stereo not drawn) | -3 | 18 | 0.8 | -9 | 1.1 | -9
Cc1ccc(NS(=O)(=O)c2ccc3c(c2)c(=O)n(C)c(=O)n3C)cc1F | 5 | 94* | 0.1 | 92* | 0.1 | 28
Cn1c(=O)c2c(nc(NCc3ccco3)n2C)n(C)c1=O | -21 | 7 | 0.9 | 8 | 0.9 | -12
CCCSc1nc(C)cc(C)c1S(C)(=O)=O | 39 | . | . | . | . | .
Cc1cc(C(F)(F)F)nn1Cc1ccc(C(=O)NCc2ccco2)o1 | -18 | 6 | 0.9 | 11 | 0.9 | 4
CCn1c(Cc2ccccc2)nnc1SCC(=O)Nc1nccs1 | -12 | 28 | 0.7 | 10 | 0.9 | 7
COc1cccc(C(=O)N2CCCc3ccccc32)c1 | -18 | 87* | 0.1 | 10 | 0.9 | 31
C=CCn1c(SCC(=O)N2CCN(c3ccccc3)CC2)nnc1-c1ccco1 | -33 | 4 | 1 | 6 | 0.9 | 8
CC(C)CNC1=CC(=O)CC(c2ccco2)C1 (stereo not drawn) | . | 55* | 0.4 | 22 | 0.8 | -7
CN(C)CCn1c(C(=O)Nc2ccccc2)cc2ccccc21 | 4 | 12 | 0.9 | 1 | 1 | -9
N#CC(C(=O)NCCc1ccccc1)c1nc2ccccc2nc1N1CCCCC1 (stereo not drawn) | . | 13 | 0.9 | 30 | 0.7 | 8
CS(=O)(=O)Nc1ccc(C(=O)N2CCN(c3ccccc3F)CC2)cc1 | 10 | -16 | 1.2 | 39 | 0.6 | -33
Cc1cc(C(=O)CSc2nnc(-c3cccnc3)n2-c2ccccc2)c(C)n1CC1CCCO1 (stereo not drawn) | 36 | 21 | 0.8 | 15 | 0.8 | 9
CCC(CC)C(=O)OCC(=O)NC12CC3CC(CC(C3)C1)C2 | 7 | 94* | 0.1 | 34 | 0.7 | -9
COc1cc(C(=O)ON=C2C(C)=CC(=O)C=C2C)cc(OC)c1OC | . | -5 | 1.1 | -1 | 1 | -9
O=C(NNc1cccc(Cl)n1)C1CC1 | -46 | . | . | . | . | .
CN(Cc1cccs1)C(=O)COc1ccc(-c2nnco2)cc1 | 5 | 75* | 0.3 | 31 | 0.7 | -15
CC(C)(C)c1nc(CN2CCOCC2)ccc1O | 13 | 60* | 0.4 | -6 | 1.1 | 2
CCOC(=O)CN1C(=O)NC(C)(c2ccc(OC(F)F)cc2)C1=O (stereo not drawn) | -36 | 64* | 0.4 | 35 | 0.6 | .
CCCCC(CC)CNC(=O)C1CCCN(S(=O)(=O)c2cnc[nH]2)C1 (stereo not drawn) | . | 100* | 0 | 93* | 0.1 | 5
Cc1ccc(-c2cc(C(=O)N3CCOCC3)c3ccccc3n2)cc1 | -11 | 70* | 0.3 | 46 | 0.5 | 8
O=C(COC(=O)C1CCCN1C(=O)c1cccs1)c1ccccc1 (stereo not drawn) | . | 88* | 0.1 | -12 | 1.1 | 5
Cc1ccccc1N1C(=O)c2ccccc2NC1c1ccncc1 (stereo not drawn) | 3 | . | . | . | . | 17
